Compound activity: PubChem BioAssay, National Center for Advancing Translational Sciences (NCATS)
SW480 rerep: induces DNA re-replication in SW480 colon adenocarcinoma cells | SW480 DNA re-replication, Hoechst DNA content imaging, 48 h | Potency, µM (doses to about 46.1 µM), inactives show at the highest dose re-replication activation, usual class: activators | hit rate 1.8% among 340,000; also: potency is read from the fitted curve at half-maximal effect; % of control where 0% means no effect; nearly all actives have a fitted effect of over 55% in size
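Image-based read-out: total Hoechst fluorescence of nuclei (405 nm excitation, 500-530 nm emission), with hits raising the fraction of high-intensity nuclei. SW480 colon cells incubated 48 hr with compounds at 37 C.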
MCF10A rereplic: inducers of DNA re-replication in MCF 10A breast cells; MCF 10A DNA re-replication, Hoechst nuclear intensity, 48 h; Potency, µM (highest dose often 46.1 µM), without a hit: at the highest dose activity, positive = re-replication, actives largely listed as activators; hit rate 2.9% among 350,000; also: potency is read from the fitted curve at half-maximal effect; % of control where 0% means no effect; nearly all actives have a fitted effect of over 50% in size
KB-V1 MDR tox: KB-V1 MDR subline cytotoxicity | KB-V1 MDR cells viability, CellTiter-Glo, 72 h | Potency, µM (titrated, usually from 46.1 µM), usual class: cytotoxic | hit rate 3.4% among 400,000; also: potency is read from the fitted curve at half-maximal effect; % is scaled to controls: 0 for no effect and ±100 for the full control effect; nearly all actives have a fitted effect of over 60% in size
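KB-V1, DMEM (no phenol red) + 10% FBS; cpd pin-transferred, titration series; 72 h, 37 degrees C; CellTiter-Glo, luminescence. Data normalized, curve-fit.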
KB-3-1 tox: kills parental KB-3-1 adenocarcinoma cells | KB-3-1 viability, CellTiter-Glo ATP luminescence, 72 h | Potency, µM (series often up to 46.1 µM), hits mostly cytotoxic | hit rate 1.4% among 400,000; also: potency is read from the fitted curve at half-maximal effect; % is scaled to controls: 0 for no effect and ±100 for the full control effect; nearly all actives have a fitted effect of over 60% in size
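Here the drug-naive KB-3-1 line serves as comparator for MDR sub-line selectivity; cells received compound titrations, 72 h at 37 °C, then CellTiter-Glo readout.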
IL1B secr inh: blocks inflammasome-driven IL-1 beta release; hit rate 4.7% among 360,000; activity change, % at 57.5 µM; THP-1 LPS/ATP IL-1B secretion, AlphaLISA, 16 h; hits give low values; in the data active = activity change below about -50%; inconclusive = mostly about -30% to -49%; also: % is scaled to controls: 0 for no effect and ±100 for the full control effect
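THP-1 cells pretreated 1 hr with compounds (up to 57.5 uM final), then stimulated with LPS (250 ng/mL final) plus ATP (1.25 mM final); secreted IL-1B measured by AlphaLISA after 16 hr, decreased signal indicating inhibition.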
Numbers without * were called inactive; i = inactive; u = inconclusive; x = not tested or not shown; [ ] = dose if it differs, or a comment. Rows were chosen to be rich in hits. Some 9.9% of all compounds tested hit in one or more screens of this group. Unless noted, calls follow the shape of the dose curve; as a rule, active = well fitted curve in the direction sought with a large enough effect; inconclusive = small, poorly fitted or top-dose-only effect, or another doubt; inactive = no such curve, though single readings can be large; an effect the other way counts as inactive or inconclusive.

SMILES | SW480 rerep | MCF10A rereplic | KB-V1 MDR tox | KB-3-1 tox | IL1B secr inh
CCOC(=O)c1c2c3c(c(Cl)ccc3[nH]c1=O)C(=O)c1ccccc1-2 | -22.0% | u | i | i | -84.5*
O=C(COc1ccc(S(=O)(=O)NC2CCCCC2)cc1)N1CCN(c2cccc(Cl)c2)CC1 | 28.5% | u | u | 13µM* | -26.2
CC(=O)c1c(C)[nH]c2ccccc2c1=O | 2.1% | -2.0% | i | i | 24.9
Oc1c(Cl)cc(Cl)c2cccnc12 | 3.76µM* | 6.68µM* | i | u | 125.9
CC(O)(c1ccc(F)c(F)c1)c1nc(-c2cccc(C#N)c2)cs1 (centres undefined) | x | x | i | i | -15.4
CN1CCCN(C(=O)c2c(F)cccc2Cl)CC1 | -19.5% | 5.5% | i | i | -2.4
COC(=O)C1=C(C)N(Cc2ccccc2)C(=NCc2ccc(OC)cc2)N[C@H]1c1ccccc1 | 0.2% | u | u | i | -51.8*
O=C(c1ccc(Cl)cc1)N1CCN(S(=O)(=O)/C=C/c2ccccc2)CC1 | -23.6% | -1.9% | i | 23.1µM* | u
CCOc1cc(C(=S)N2CCCC2)ccc1OCC(=O)Nc1c(C)cc(C)cc1C | -1.0% | -8.1% | u | i | -3.9
COc1ccccc1N1C(C)=CC(=C(C#N)c2nc3ccccc3s2)C=C1C | 18.4µM* | u | i | u | 18.2
CCOc1cc(CNc2ccc3c(c2)OCCO3)cc(Br)c1OC | 7.31µM* | 1.64µM* | 2.06µM* | 1.64µM* | 22.2
Cc1ccc(S(=O)ONc2cccc(NOS(=O)c3ccc(C)cc3)c2)cc1 (centres undefined) | x | x | i | i | -18.6
Cc1c(N2C(=O)/C(=C3/C(=O)N(C)c4ccccc43)SC2=S)c(=O)n(-c2ccccc2)n1C | 0.3% | -3.0% | i | i | 10.8
COc1ccccc1CN(C)C(=O)c1cccc(S(=O)(=O)N2CCCc3ccccc32)c1 | 5.6% | 0.6% | i | i | -29.2
O=[N+]([O-])c1ccc(-c2cnc(SCc3ccccc3Cl)[nH]2)cc1 | 4.9% | u | u | u | -7.7
O=C(NC1CCN(CC(=O)N(c2ccccc2)c2ccccc2)CC1)c1ccc([N+](=O)[O-])cc1 | 1.3% | 11.6% | u | i | -19.2
COc1ccc(/C=C2/CCC(CN3CCOCC3)C2=O)cc1 (centres undefined) | 14.6µM* | u | u | u | -102.9*
O=C(O)CNc1ccc(S(=O)(=O)C(F)(F)F)cc1[N+](=O)[O-] | -17.0% | 1.0% | i | i | 44.1
O=S1(=O)c2ccc(Br)cc2N2CCC[C@@H]2CN1Cc1ccccc1 | 2.91µM* | u | i | u | 72.4
Oc1ccccc1OCc1nc2ccccc2s1 | -8.4% | -0.4% | i | i | 3.5
CN(Cc1ccc(OC(F)F)cc1)C(=O)/C=C/c1ccc(S(=O)(=O)N2CCOCC2)cc1 | -5.8% | 11.3% | i | i | -66.0*
CCCCCCOc1ccc(/C(C)=N/NC2=NCCN2)cc1 | 2.3% | 46.6% | i | i | -55.7*
Cc1nn(C)c(C)c1/C=N/NC(=O)c1csc2ccccc12 | -5.8%[9.22 µM] | -17.9% | i | i | 0.0
COc1ccc(-c2cc(C(=O)NCc3cccnc3)no2)cc1OC | -14.5% | -4.0% | 20.6µM* | i | -5.2
O=C(Cc1nc2ccccc2[nH]c1=O)c1ccccc1 | 28.7% | 20.6µM* | i | u | -71.7*
SMILES | SW480 rerep | MCF10A rereplic | KB-V1 MDR tox | KB-3-1 tox | IL1B secr inh
Cn1cccc1-c1cc(C(=O)N/N=C/C=C/c2ccccc2)[nH]n1 | -14.0% | -12.4% | i | i | -90.5*
O=C(CNC(=S)N(Cc1ccccc1F)C1CCCCC1)NCC1CCCO1 (centres undefined) | 27.9% | 1.2% | u | i | -68.2*
Cc1ccc(NC(=O)c2ccc(S(=O)(=O)NCc3cccnc3)cc2)c(C)c1 | -3.8% | 5.7% | i | i | 2.4
CC(=O)Nc1ccc(-c2ccnc3c2CC(C)(C(=O)Nc2ccc4c(c2)OCO4)O3)cc1 (centres undefined) | x | x | i | 18.4µM* | -51.5*
O=C(CSc1nc2c(sc3ccccc32)c(=O)n1CCO)NCc1ccco1 | -1.0% | 11.0% | i | i | 19.1
CCn1c(=O)c(C(=O)CN(C)Cc2ccc(F)cc2)c(N)n(Cc2ccccc2)c1=O | -0.7% | 0.2% | u | i | -63.3*
CNc1nc(N)c([N+](=O)[O-])c(Nc2cccc(Cl)c2)n1 | 3.8% | -1.5% | i | i | 21.2
Cc1nc(Oc2ccc(F)cc2Cl)c2oc3ccccc3c2n1 | x | x | i | i | x
COc1ccc(C(CCN2CCCCC2)c2c(OC)cc(OC)c3c(-c4ccccc4)cc(=O)oc23)cc1 (centres undefined) | 1.64µM* | u | i | u | -11.0
Cc1ccccc1S(=O)(=O)NC(=O)C1(C)CCN1C(=O)Cc1ccc(C(C)(C)C)cc1 (centres undefined) | x | x | i | i | 29.0
c1ccc2nc(-c3nc4ccccc4o3)ccc2c1 | 1.3% | -14.5% | i | 11.2µM* | -3.3
CC(=O)N1CCN(C(=O)CN2C(=O)NC(C)(c3ccc4ccccc4c3)C2=O)CC1 (centres undefined) | -2.6% | -3.7% | i | i | -2.3
CC(=O)c1ccc(NS(=O)(=O)c2cccc(C(=O)Nc3ccccc3C(=O)O)c2)cc1 | -5.8% | 12.5% | i | i | 4.8
Cc1ccc(-c2csc(=Nc3cccnc3)n2CCCn2ccnc2)cc1C | -1.1% | u | 7.31µM* | 16.4µM* | u
CCOC(=O)NN=C1CN(S(=O)(=O)c2ccc(C)cc2)C1 | -0.8% | -1.7% | i | i | 11.3
CCc1ccc(N=C2NC(=O)/C(=C/c3cc(OC)c(O)c(OC)c3)S2)cc1 | 10.8% | u | u | i | 11.3
O=C(NCCCN1CCOCC1)C1Cc2c(ccc3ccccc23)O1 (centres undefined) | 0.4% | 5.2% | i | i | -8.4
